PLCg1 inh: PLC-gamma1 enzyme inhibitors, primary screen, biochemical, fluorescence, purified enzyme | fluorogenic substrate | 1-phosphatidylinositol 4,5-bisphosphate phosphodiesterase gamma-1 (Homo sapiens), P19174 | 370,000 tested, 0.84% active | inhibition, % at 12.2 µM; in the data active = inhibition above about 9.5%
ADAM17 inh: ADAM17 inhibitors, primary screen, biochemical, QFRET | Disintegrin and metalloproteinase domain-containing protein 17 (Homo sapiens), P78536 | recombinant ADAM17, EDANS/DABCYL FRET peptide cleavage | inhibition, % at 6.95 µM | 370,000 tested, 0.83% active | AID 720648, 2013;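 active = inhibition above the mean of compounds lying between control limits plus 3 SD, set per campaign, cut at about 8.5% in these data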;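 note: 0% = DMSO-only wells as the low control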
PLC-beta3 inh: human PLC-beta3 inhibitors, primary screen, biochemical, fluorescence; 370,000 tested, 0.18% active; inhibition, % at 12.2 µM; Purified PLC-beta3, fluorogenic substrate; 1-phosphatidylinositol 4,5-bisphosphate phosphodiesterase beta-3 (Homo sapiens), Q01970; AID 720704, 2013;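 note: 0% = median of compound wells on plate and 100% = full blocker control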
Target sequence (Q01970 whole entry, looked up): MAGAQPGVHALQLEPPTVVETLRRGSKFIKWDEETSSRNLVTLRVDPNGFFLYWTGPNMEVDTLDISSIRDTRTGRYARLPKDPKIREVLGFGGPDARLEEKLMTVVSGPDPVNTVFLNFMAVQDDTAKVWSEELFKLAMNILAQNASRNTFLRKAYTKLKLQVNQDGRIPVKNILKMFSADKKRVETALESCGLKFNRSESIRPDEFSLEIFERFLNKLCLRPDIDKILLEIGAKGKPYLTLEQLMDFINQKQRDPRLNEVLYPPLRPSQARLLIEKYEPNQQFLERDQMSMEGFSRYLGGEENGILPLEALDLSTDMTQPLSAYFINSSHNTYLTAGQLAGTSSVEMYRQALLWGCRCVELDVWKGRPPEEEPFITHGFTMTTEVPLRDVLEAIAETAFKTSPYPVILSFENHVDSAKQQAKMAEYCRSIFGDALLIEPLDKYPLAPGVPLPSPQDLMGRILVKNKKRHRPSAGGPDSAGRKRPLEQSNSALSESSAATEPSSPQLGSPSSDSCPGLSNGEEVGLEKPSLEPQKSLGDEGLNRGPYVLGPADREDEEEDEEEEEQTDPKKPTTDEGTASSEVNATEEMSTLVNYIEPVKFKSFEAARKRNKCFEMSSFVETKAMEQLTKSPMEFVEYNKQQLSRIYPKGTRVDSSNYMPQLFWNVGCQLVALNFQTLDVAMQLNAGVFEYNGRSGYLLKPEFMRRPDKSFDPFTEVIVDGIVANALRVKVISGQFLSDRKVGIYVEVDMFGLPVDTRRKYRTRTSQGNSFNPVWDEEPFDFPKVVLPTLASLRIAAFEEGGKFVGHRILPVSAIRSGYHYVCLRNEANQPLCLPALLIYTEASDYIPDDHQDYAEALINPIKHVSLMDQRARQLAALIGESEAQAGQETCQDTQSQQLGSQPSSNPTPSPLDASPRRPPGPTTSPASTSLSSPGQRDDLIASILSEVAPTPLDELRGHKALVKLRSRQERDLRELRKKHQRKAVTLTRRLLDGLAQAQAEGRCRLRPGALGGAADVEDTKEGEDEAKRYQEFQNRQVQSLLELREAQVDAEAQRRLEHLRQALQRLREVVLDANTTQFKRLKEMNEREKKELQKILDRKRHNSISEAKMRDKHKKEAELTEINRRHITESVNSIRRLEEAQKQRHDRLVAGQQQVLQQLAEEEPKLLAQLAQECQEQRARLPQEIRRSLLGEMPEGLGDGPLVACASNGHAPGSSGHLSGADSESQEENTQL
proKLK7 act: proKLK7 zymogen activators, primary screen, biochemical, fluorescence intensity | Kallikrein-7 (Homo sapiens), P49862 | purified proKLK7, EDANS-DABCYL substrate fluorescence; 100% is mature enzyme control, 0% vehicle | activation, % at 7 µM | 370,000 tested, 0.9% active | AID 652039, 2013;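 active = activation above the mean of all tested compounds plus 3 SD, computed per campaign excluding outliers beyond control limits, cut at about 13% in these data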
ADAM10 inh: human ADAM10 inhibitors, primary screen, biochemical, QFRET, HTS | recombinant ADAM10, EDANS/DABCYL FRET peptide cleavage, 3 h | 370,000 tested, 0.62% active | inhibition, % at 7 µM | AID 720582, 2013 | Disintegrin and metalloproteinase domain-containing protein 10 (Homo sapiens), O14672;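 active = inhibition above a per-campaign cutoff equal to the mean of compounds falling between control-based bounds plus 3 SD, cut at about 20% in these data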;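 note: 0% = DMSO wells while the 100% control is not disclosed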
PLCgamma1 ctr: PLC-gamma1 enzyme inhibitors, counter-screen for PLC-beta3 inhibitor project, biochemical, fluorescence | 3,300 tested, 3.1% active | inhibition, % at 12.3 µM | shares compounds with PLCg1 inh | purified PLC-gamma1, fluorogenic substrate | AID 743258, 2014; in the data active = inhibition above about 9.5%
PLCb3 confirm: PLC-beta3 inhibitor confirmation, biochemical, fluorescence, purified enzyme | shares compounds with PLCg1 inh | fluorogenic substrate fluorescence | AID 743261, 2014 | 3,300 tested, 1% active | inhibition, % at 12.3 µM
An asterisk follows results filed as active; i = inactive; nt = no result shown. Shown are actives, neighbours in structure and some others; about 2.9% of the full set was active somewhere. Cut-off read from the data, not from the text of the source, unless noted: active = inhibition above about 11%; inactive = the rest.

SMILES | PLCg1 inh | ADAM17 inh | PLC-beta3 inh | proKLK7 act | ADAM10 inh | PLCgamma1 ctr | PLCb3 confirm
CC(=O)N1CC(C)Sc2ccc(S(=O)(=O)NCCc3ccccc3)cc21 (stereo not drawn) | 1.7 | 5.8 | -9.4 | -0.3 | -2.4 | nt | nt
ONC(=Nc1ccc(Cl)cc1)c1ccccc1 | -1.9 | 0.3 | 12.2* | -0.3 | 1.1 | -5.7 | 12.5*
CCCC(=O)OC12CCCN(C1)/C(=C/c1ccc(Cl)cc1)C2 (stereo not drawn) | -1.2 | 1.2 | -1.1 | -0.5 | -3.8 | nt | nt
CC(=O)Nc1ccc(S(=O)(=O)NC(C)CCc2ccccc2)cc1 (stereo not drawn) | 0.9 | -4.1 | 0.1 | -0.7 | 2.8 | nt | nt
Cc1ccc(C(C)C)c(OCC(O)CN2CC(C)OC(C)C2)c1 (stereo not drawn) | 14.8* | -5.3 | -0.8 | 0.3 | -1.5 | 0.2 | -2.9
CCOc1ccc(C=Nn2c(-c3ccc(F)cc3)n[nH]c2=S)cc1 | 0.3 | 2.2 | 1.8 | 0.6 | 1.6 | nt | nt
Cc1cccc(-n2nc(C)c3c(C(=O)O)cc(-c4cccs4)nc32)c1 | i | -33.5 | i | 0.7 | -72.2 | nt | nt
C#CCN(CC=C)C(=O)c1ccc2nc(C3CCCCC3)oc2c1 | 9.5* | 6.4 | 0.1 | -0.3 | 9.1 | -4.5 | -3.3
Cc1ccc(C)c(OCCCNCc2ccccc2)c1 | 15.3* | 1.1 | 1.1 | 0.0 | 3.8 | -5.1 | 0.1
COC(=O)c1scc(C)c1-n1ccc(C(=O)C(=O)N(C)C)c1 | 6.9 | 5.5 | 12.7* | -0.1 | 9.6 | -3.6 | -1.4
CCC(=O)Nc1cccc(NC(=S)NC(=O)c2ccccc2C)c1 | 9.9* | -0.5 | 2.8 | -0.1 | -0.5 | 1.5 | 1.5
CCCC(=O)Nc1ccc(N2CCN(C(=O)c3cc4ccccc4o3)CC2)cc1 | 11.3* | 2.1 | 1.7 | 0.4 | 2.5 | -6.0 | -0.8
COc1ccc(-c2coc3c(C(=O)NCC4CC4)cccc23)c(C)c1 | 0.3 | 0.8 | -6.3 | -0.6 | -4.6 | nt | nt
COc1cccc(N2CCN(S(=O)(=O)c3ccc4c(c3)oc(=O)n4C)CC2)c1 | 10.8* | 2.9 | 1.3 | 0.6 | -7.3 | -2.8 | -4.5
COc1ccc(S[C@]2(C(=O)N3CCOCC3)CC(=O)N(c3ccccc3)[C@@H]2c2ccc(OC)cc2)cc1 | 1.4 | 4.5 | -1.5 | 1.6 | 2.6 | nt | nt
Cc1nn(C(C)C(=O)N2CCOCC2)c(C)c1[N+](=O)[O-] (stereo not drawn) | 11.4* | 1.0 | 3.0 | 0.1 | 3.3 | -4.5 | -10.4
COc1ccc(N2CCN(C(=O)c3ccc4c(c3)CCN4S(=O)(=O)c3ccccc3)CC2)cc1 | 1.7 | 2.1 | -7.6 | 0.6 | 8.1 | nt | nt
COc1cccc(NC(=O)CCS(=O)(=O)c2ccc(Br)cc2)c1 | 1.9 | -1.0 | -1.1 | -0.3 | 0.5 | nt | nt
O=P(Cc1cc[n+]([O-])cc1)(c1ccccc1)c1ccccc1 | 6.5 | 2.0 | 11.3* | 0.4 | 6.1 | -2.7 | 0.8
COc1ccc(-c2csc(=NCCO)n2-c2ccccc2)cc1 | 10.0* | -5.8 | -3.6 | -0.4 | 8.1 | -3.4 | -1.2
Clc1ccccc1N1CCN(Cc2c[nH]c3ccccc23)CC1 | 5.1 | 0.2 | -6.1 | -0.2 | 3.4 | nt | nt
C[N+](=O)C1C(=O)Nc2ccccc21 (stereo not drawn) | 3.5 | -6.9 | 0.3 | 0.2 | -8.0 | nt | nt
COc1ccc(C2C(C(=O)NCCCN3CCOCC3)c3ccccc3C(=O)N2c2ccc(OC)cc2)cc1 (stereo not drawn) | 4.7 | 7.1 | 11.5* | 0.7 | 3.5 | -3.0 | -5.6
COc1cccc(CN(C)C(=O)Cc2c[nH]c3ccccc23)c1 | -0.3 | -11.5 | -22.3 | 0.3 | -5.3 | nt | nt
COC(=O)c1cccc(OC[C@@H](O)CN2CCC(C(O)(c3ccccc3)c3ccccc3)CC2)c1 | 11.4* | 6.9 | 8.8 | 0.0 | 2.4 | 7.1 | -3.8
SMILES | PLCg1 inh | ADAM17 inh | PLC-beta3 inh | proKLK7 act | ADAM10 inh | PLCgamma1 ctr | PLCb3 confirm
O=c1[nH]nc(-c2ccc(NCCCO)c([N+](=O)[O-])c2)c2ccccc12 | 13.2* | 4.1 | 3.4 | 0.2 | 6.7 | -1.9 | -5.7
CCCNC(=O)C1(C)CCCN(Cc2ccc(-c3ccccc3)o2)C1 (stereo not drawn) | -1.0 | 2.0 | 3.9 | 0.5 | 12.1 | nt | nt
COC(=O)[C@]1(C)CN(C(=O)OC(C)(C)C)C2=C1C(=O)C[C@@](C)(C(=O)OC(C)(C)C)C2 | -0.3 | -3.7 | -1.3 | -0.3 | -1.1 | nt | nt
O=C(O)CCC(=O)OCC1CCCCC1 | 9.8* | -0.5 | 3.9 | -0.5 | 0.2 | -5.5 | -0.6
O=C1NC(=S)S/C1=C\C=C\c1ccc([N+](=O)[O-])o1 | 59.6* | -5.4 | 0.7 | 0.1 | -2.2 | 32.5* | -7.8
Cc1cccc(C)c1-n1nnnc1C1(C)CN(S(C)(=O)=O)CC(=O)N1Cc1ccc(F)cc1 (stereo not drawn) | 2.8 | -0.2 | 3.0 | 0.1 | 5.7 | nt | nt
COC(=O)[C@]12C[C@H](CC(=O)N3CCN(C(=O)c4ccco4)CC3)C(=O)N(CCc3ccc(OC)c(OC)c3)C1=C[C@H](C(C)C)O[C@@H]2C1CC1 | -0.3 | -3.5 | -0.6 | -0.6 | 2.3 | nt | nt
CC1=C(C)CC(C(=O)NNC(=O)c2ccccc2)C(C(=O)O)C1 (stereo not drawn) | 11.2* | 6.5 | 9.9 | -0.9 | 10.9 | -3.1 | -0.4
COCCNC(=O)C[C@H]1CC[C@H]2[C@@H](COc3ccc(NC(=O)Nc4cccc(F)c4)cc3C(=O)N2C)O1 | 6.4 | -6.1 | 3.2 | 0.6 | -1.6 | nt | nt
CCCC1CCC2(CCCN2CCOC(=O)Nc2ccc(Br)cc2)CC1 (stereo not drawn) | 0.6 | -2.3 | -4.5 | nt | -4.7 | nt | nt
CCc1nnc(NC(=O)CCC(=O)NCc2ccc(OC)cc2)s1 | -0.4 | -0.6 | 0.5 | 0.0 | 2.3 | nt | nt
O=C(O)CNCC1COc2ccccc2O1 (stereo not drawn) | -1.3 | -1.3 | 5.6 | -0.2 | 3.4 | nt | nt
Cc1nn(-c2ccccc2)c(Cl)c1C(=O)NCCCCNC(=O)c1c(C)nn(-c2ccccc2)c1Cl | 12.4* | 5.3 | 13.8* | 0.2 | 11.1 | 6.4 | -18.8
CNC(=S)NCC(O)c1ccc([N+](=O)[O-])cc1 (stereo not drawn) | 1.2 | -0.8 | 3.5 | 0.1 | -6.0 | nt | nt
O=C(Cc1ccccc1)NCCCN1CCN(CCCNC(=O)Cc2ccccc2)CC1 | 11.4* | 2.4 | 5.4 | 0.6 | 10.1 | -4.7 | -3.1
CCCCn1nnnc1C(c1ccccc1)N1CCN(c2cccc(C(F)(F)F)n2)CC1 (stereo not drawn) | 10.0* | 7.1 | -0.9 | -1.6 | 9.3 | -8.1 | -8.1
COc1ccc([N+](=O)[O-])cc1N(CC(=O)NCCSc1ccc(C)cc1)S(C)(=O)=O | -1.2 | 0.0 | 0.6 | -0.5 | 2.9 | nt | nt

Assay outcomes (PubChem BioAssay)
